From PubChem
Many of the other results were omitted from the sample, so hits are more common in it than they were.
CD40 NFkB inh = CD40 pathway inhibition in BL2 cells; BL2 NF-kB luciferase reporter, CD40L-induced, 4 h; 0.94% of 83,000 active; AID 1053188; inhibition, % at 10 µM;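 active means mean inhibition of at least 50% with a set share of replicates also reaching that level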;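 further: 0% = neutral control wells and 100% = IKK inhibitor VII at 50 µM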
An asterisk follows results filed as active; ! = not active in a repeat; [ ] = another dose, or the depositor's remark.

SMILES	CD40 NFkB inh
CCS(=O)(=O)Nc1ccc(NC(C)=O)cc1	-8.9
CC(C)NC(=O)N1C[C@@H]2[C@H](c3ccccc31)[C@@H](CO)N2C(=O)C1CCCC1	5.5[25 µM]
Cc1cc(C)c2c(c1)CC(C)(C)CC2=O	-3.9
CCN(C[C@H]1[C@H](c2ccccc2)[C@@H](CO)N1S(C)(=O)=O)C(=O)C1CCCC1	-2.4[25 µM]
C/C=C/c1ccc([C@@H]2[C@@H](CO)N(C(=O)NC(C)C)[C@H]2CN(C)C(C)=O)cc1	2.7
O=C(O)C(Cc1ccccc1)N=C(NS(=O)(=O)c1ccccc1)c1ccccc1 (stereo unspecified)	3.9
O=C(C[C@H]1C[C@@H]2c3cc(NC(=O)CC4CC4)ccc3O[C@@H]2[C@H](CO)O1)NCC1CC1	14.1[25 µM]
N#Cc1ccc(-c2ccc(C3[C@H]4CNC[C@@H]3N4C(=O)Nc3ccc(F)cc3)cc2)cc1 (stereo partly specified)	-1.1[25 µM]
COc1cccc(-c2ccc(C3[C@@H]4CN(Cc5cccc(F)c5)C[C@H]3N4)cc2)c1 (stereo partly specified)	60.3*!
N#C[C@@H]1[C@@H](c2ccccc2-c2ccc(F)cc2)[C@@H](CO)N1C(=O)Cc1ccccc1	13.9[25 µM]
Cc1ccc(NC(=O)CNC(=O)c2ccc(C)s2)nc1	-14.9
O=C(CN1C(=O)c2ccccc2S1(=O)=O)c1ccc2c(c1)OCCO2	94.6*
Cc1ccc(CN(C)C(=O)c2ccccc2NC(=O)c2ccccc2)o1	6.8
C[C@H](CO)N1C[C@H](C)[C@H](CN(C)Cc2cccc(C(=O)O)c2)OCc2ccccc2-c2c(n(C)c3ccccc23)C1=O	-9.2
O=C(CCCN1C(=O)c2cccc3cccc(c23)C1=O)OCC(=O)N1CCCCC1	-2.7
CCN1[C@@H]2Cn3c(ccc(-c4ccc(F)cc4)c3=O)[C@H]1[C@@H](C(=O)Nc1nccs1)[C@@H]2CO	-6.6[25 µM]
CCn1nccc1C(=O)Nc1nc2ccccc2n1CCN1CCCCC1	-16.7
COc1ccccc1-c1ccc2n(c1=O)C[C@H]1[C@H](CO)[C@@H](C(=O)N(C)C)[C@@H]2N1C(=O)c1cccnc1	1.5[25 µM]
OCCOCCN1CCN(C(c2ccccc2)c2ccc(Cl)cc2)CC1 (stereo unspecified)	15.8
C[C@H](CO)N1C[C@H](C)[C@@H](CN(C)C(=O)CCN(C)C)OCc2ccccc2-c2ccccc2C1=O	-8.1
Cn1ncc(Br)c1C(=O)O	1.3
CC(C)(C)N1CC(c2nc3ccccc3n2Cc2ccccc2)CC1=O (stereo unspecified)	13.7
CCS(=O)(=O)N1Cc2ccccc2CC1C(=O)Nc1nc2ccccc2[nH]1 (stereo unspecified)	-82.8
COc1ccccc1NC(=O)N(C)C[C@@H]1OCc2ccccc2-c2c(n(C)c3ccccc23)C(=O)N([C@@H](C)CO)C[C@@H]1C	-3.4
Cc1nc2ccc(C(=O)NCCc3c[nH]c4ccccc34)cn2c1N(C)C(=O)CCc1ccccc1	-0.7
SMILES	CD40 NFkB inh
O=C1CCCn2cc(nn2)COC[C@@H](c2ccccc2)N1	-9.2[25 µM]
Oc1cc2c(cc1C(c1ccc(Br)cc1)N1CCCC1)OCO2 (stereo unspecified)	86.3*
c1ccc2c(c1)oc1c(Nc3ccc4c(c3)OCCO4)ncnc12	-70.0
CN1CCN(C(CNS(=O)(=O)c2ccc(Br)cc2)c2ccc3c(c2)OCO3)CC1 (stereo unspecified)	-2.7
CC(=O)Nc1ccc2c(c1)CC(=O)N(C)C[C@H](C)[C@@H](CN(C)C(C)=O)O2	3.3
O=C(CCN1C(=O)c2ccccc2S1(=O)=O)Nc1ccc2c(c1)OCCO2	-19.1
C/C=C/c1ccc([C@H]2[C@@H](CO)N(C(=O)C3CCC3)[C@@H]2CN(CC)C(=O)CC)cc1	1.4[25 µM]
CCc1csc(N2[C@@H](C#N)[C@H](c3ccc(C#Cc4ccc(F)cc4)cc3)[C@@H]2CO)n1	1.4[25 µM]
C[C@@H]1CCCCO[C@@H](CN(C)Cc2ccc(C(F)(F)F)cc2)[C@H](C)CN([C@@H](C)CO)C(=O)c2cc(NC(=O)Nc3cccc4ccccc34)ccc2O1	10.5[25 µM]
CCNC(=O)c1cc2c(c(-c3cccc(-c4cc5ccccc5o4)c3)n1)[C@@H](CCO)N(C(=O)NC(C)C)C2	-23.1
Cc1ccc(-c2ccc([C@H]3[C@H](CO)N4C(=O)CN(C(=O)NC(C)C)C[C@@H]34)cc2)cc1	-13.9[25 µM]
COc1ccc(-c2ccc([C@@H]3[C@H](C#N)N(C(=O)c4cccc(F)c4)[C@H]3CO)cc2)cc1	20.0[25 µM]
Cc1ccccc1CSCC(=O)NCCSc1ccccn1	-12.1
C[C@H]1CN([C@@H](C)CO)C(=O)CCCn2cc(nn2)CO[C@@H]1CN(C)S(=O)(=O)c1ccc(Oc2ccccc2)cc1	-4.8
N#C[C@H]1[C@H](c2ccc(C#Cc3cccc(F)c3)cc2)[C@@H](CO)N1C(=O)C1CCC1	54.8*
O=S(c1ccccc1O)S(=O)c1ccccc1O (stereo unspecified)	81.5*
C[C@@H](N)C(=O)N[C@H]1CCC2C3CC=C4C[C@@H](O)CC[C@]4(C)C3CC[C@@]21C (stereo partly specified)	2.1
O=C(COC(=O)Cc1ccc(F)cc1)NC1CCCCCC1	13.7
CC(C)NC(=O)N1[C@H](CO)[C@@H](c2ccccc2-c2ccc(F)cc2)[C@@H]1C#N	-1.2[25 µM]
Cc1ccc(-c2ccc([C@H]3[C@H]4CN(C(=O)NC(C)C)CC(=O)N4[C@H]3CO)cc2)cc1	5.3[25 µM]
COc1ccc(-c2ccc(C3[C@@H]4CN(Cc5cccc(OC)c5)C[C@H]3N4)cc2)cc1 (stereo partly specified)	2.8
c1cc(-c2cnn3cc(-c4ccc(OCCN5CCCCC5)cc4)cnc23)ccn1	87.3*[25 µM]
C[C@@H]1CN([C@H](C)CO)C(=O)c2ccccc2-c2ccccc2CO[C@@H]1CN(C)C(=O)[C@H](C)c1ccccc1	-2.0
CCOc1ncccc1C(=O)OCC(=O)Nc1ccc(Cl)cn1	15.2
Cc1ccc(NC(=O)c2ccc3c(c2)NC(=O)CS3)nc1	-23.1
SMILES	CD40 NFkB inh
Cc1ccc(S(=O)(=O)CCC(=O)NCCC2=CCCCC2)cc1	47.8*
COCCn1c(SC(C)C(=O)NCC2CCCO2)nc2sc3c(c2c1=O)CCC3 (stereo unspecified)	-1.6
COC(=O)C12OCC34C(CC5C(C)=C(O)C(=O)CC5(C)C3C(O)C1O)OC(=O)C(OC(=O)C=C(C)C)C24 (stereo unspecified)	103.1*
c1ccc2nc(-c3nc4ccccc4[nH]3)ccc2c1	77.9*
O=C(O)CCC(=O)Nc1ccc(Br)c(Cl)c1	36.3*
O=C(Nc1cc(F)ccc1F)N1[C@@H]2CNC[C@H]1C2c1ccc(-c2ccc(F)cc2)cc1 (stereo partly specified)	-20.1
FC(F)(F)c1cnc(-c2cnc3c(-c4ccc(Cl)cc4)cnn3c2)c(Cl)c1	0.3
C[C@H](CO)N1C[C@H](C)[C@H](CN(C)C(=O)CCCN(C)C)OCCCC[C@H](C)Oc2ccc(NS(=O)(=O)c3ccc(Cl)cc3)cc2C1=O	-18.6[25 µM]
CCc1nc2c(OCCn3cccc3)cccn2c1N(C=O)Cc1ccccc1	0.2
O=C(NNC(=O)c1ccncc1)Nc1cc(Cl)ccc1Cl	-54.1
CS(=O)(=O)Nc1ccc2c(c1)[C@@H]1C[C@@H](CC(=O)NCc3cc(F)ccc3F)O[C@H](CO)[C@@H]1O2	-2.8[25 µM]
COC(=O)CCNS(=O)(=O)c1ccc2ccccc2c1	10.0
CN1CCN(C(=O)C[C@H]2CC[C@H]3[C@@H](COC[C@H](O)CN3CC3CCCCC3)O2)CC1	-5.6[25 µM]
Cc1c(C#N)c(N)nc(Cl)c1C#N	2.6
c1ccc2sc(-c3ccncc3)nc2c1	-64.3
C[C@@H]1CN([C@@H](C)CO)C(=O)c2c(c3ccccc3n2C)-c2ccccc2CO[C@@H]1CN(C)C(=O)Nc1ccccc1C(F)(F)F	55.0*[25 µM]
Nc1ncnc2nc(-c3ccc(N4CCOCC4)nc3)cc(-c3cccc(Br)c3)c12	-20.2[25 µM]
C[C@H]1CN([C@@H](C)CO)C(=O)c2c(c3ccccc3n2C)-c2ccccc2CO[C@@H]1CN(C)C(=O)Nc1cccc(C(F)(F)F)c1	64.4*[25 µM]
